The panel holds about 83,000 compounds, 20% with a hit somewhere; the sample as a whole holds those more often.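 Growth was measured after 48 h exposure to one concentration of compound in 96-well plates. Values under 10 count as active.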 Unmarked numbers belong to inactive results. Calls of active or inactive are those of the source.

Holding throughout (assay): NCI-60 one-dose screen, 48 h (100 = growth as untreated, 0 = no growth, -100 = all killed)
What all share (conditions): 10 µM unless noted

The subject of assay [1] is SR leukemia.
In assay [2] the test system is RPMI-8226 leukemia.
Assay [3] relates to OVCAR-8 ovarian.
Assay [4] relates to OVCAR-5 ovarian.
Assay [5] relates to OVCAR-4 ovarian.
In assay [6] the test system is SK-OV-3 ovarian.
Assay [7] has as its system IGROV1 ovarian.
The subject of assay [8] is OVCAR-3 ovarian.
Assay [9] has as its system HS 578T breast.
For assay [10], the system named is NCI/ADR-RES ovarian.
The subject of assay [11] is T-47D breast.
The test system of assay [12] is BT-549 breast.
In assay [13] the test system is MDA-MB-435 melanoma.
For assay [14], the system named is SW-620 colon.
Assay [15] concerns MCF7 breast.
For assay [16], the system named is HCT-116 colon.
The subject of assay [17] is HCC-2998 colon.
Assay [18] has as its system KM12 colon.

`O=C(CCn1c[n+](CC(=O)c2ccc(-c3ccccc3)cc2)c2ccccc21)Nc1cccc2cccnc12`: the growth in [1] was 9.22% (active); in [2], 3.25% (active); in assay [3] it was 52.5%; in [4], 81.9%; in assay [5], 24.8%; in assay [6], 74.9%. For the same compound, the growth in [7] was 10.5%; in assay [8], 28.5%; in assay [9] it was 62.8%; in assay [10] it was 99.1%; in assay [11] it was 21.6%; in assay [12], 53.7%. Also, the growth in [13] was 32.2%; in assay [14] it was 65.2%; in [15], 19.8%; in assay [16], 56%; in assay [17], 38.9%; in [18], 14.5%.
Consider `CCCCCc1ccc(S(=O)(=O)Nc2cc(-c3csc(NC(=O)CN4CCN(C)CC4)n3)ccc2N2CCN(C)CC2)cc1`, for which the growth in assay [1] was -40.7% (active); in assay [2], -28.5% (active); in assay [3], 19.5%; in assay [4], 18.4%; in [5], -44.3% (active); in assay [6], 18.2%. Further, the growth in assay [7] was 7.21% (active); in [8] it was -34.7% (active); in assay [9], -24.3% (active); in assay [10], 19.1%; in [11] it was -49.9% (active); in assay [12], 77.5%. For the same compound, the growth is -78.6% (active) in assay [13]; -55.1% (active) in assay [14]; -85.9% (active) in assay [15]; -70.9% (active) in assay [16]; -25.2% (active) in assay [17]; 38.9% in assay [18].
With `CN(Cc1ccccc1)S(=O)(=O)/N=C1\NC(=O)NC1=C(Cl)Cl`, the growth is -0.359% (active) in assay [1]; -1.12% (active) in assay [2]; 93.9% in assay [3]; 11.9% in [4]; 91.8% in [5]; 110% in [6]. In addition, the growth is 3.38% (active) in assay [7]; -81.7% (active) in [8]; 96.7% in [9]; 81.5% in [10]; 56.8% in assay [11]; 94.6% in assay [12]. The growth was 79.6% in assay [13]; -49.5% (active) in assay [14]; 12.6% in assay [15]; 21.3% in [16]; 71.8% in [17]; 4.88% (active) in [18].
`Cc1ccc(-c2nn(-c3ccccc3)cc2/C=C/C(=O)c2ccc(NC(=O)CCCCCCC(=O)NO)cc2)cc1`: the growth is 85.4% in assay [1]; 70.5% in assay [2]; 62.5% in assay [3]; 79.2% in [4]; 79.8% in assay [5]; 70.7% in [6]. Further, the growth was 69.1% in assay [7]; 75.9% in assay [8]; 47.1% in assay [9]; 70.4% in assay [10]; 58.5% in [11]; 108% in assay [12]. Moreover, the growth was 67.9% in assay [13]; 75.1% in assay [14]; 71.4% in assay [15]; 33.6% in assay [16]; 83.1% in assay [17]; 78.2% in assay [18].
Take `C=CCn1c(SCC(=O)Nc2ccc(C(=O)/C=C/c3ccc(C)cc3)cc2)nnc1-c1c[nH]c2ccccc12`: the growth was 71.7% in assay [1]; 34.9% in assay [2]; 90.9% in assay [3]; 99.6% in [4]; 81.3% in assay [5]; 105% in assay [6]. The growth in assay [7] is 78.4%; in assay [8] it was 99.4%; in assay [9], 96.9%; in [10], 98.4%; in assay [11] it was 70%; in assay [12], 107%. In addition, the growth in assay [13] is 96.7%; in assay [14] it was 96.9%; in [15], 20.2%; in assay [16], -2.08% (active); in assay [17], 102%; in assay [18], 96.6%.
With `COc1ccc(C(=O)c2c(N)c(C#N)cn2-c2ccccc2OC)cc1`, the growth in [1] was 16.1%; in assay [2] it was 35.9%; in assay [3] it was 55.9%; in assay [4], 76.7%; in assay [5] it was 63.3%; in assay [6], 45.6%. In addition, the growth in assay [7] was 33.1%; in assay [8], 14.6%; in [9] it was 13%; in [10], 13.5%; in [11], 32.1%; in assay [12], 64.5%. Also, the growth is -27.8% (active) in [13]; 20.3% in assay [14]; 13.9% in assay [15]; 22.2% in [16]; 48% in [17]; 27.5% in [18].
Turning to `COc1cc(/C=C2\C(=O)Nc3ccccc32)ccc1OCc1ccc(F)cc1`, the growth in assay [1] is 90.1%; in [2], 107%; in [3], 102%; in assay [4], 107%; in assay [5] it was 103%; in assay [6], 114%. The growth in [7] is 101%; in assay [8] it was 117%; in [9], 115%; in [10] it was 102%; in [11] it was 107%; in [12] it was 116%. Besides, the growth in assay [13] was 103%; in assay [14], 106%; in [15], 87.8%; in assay [16], 107%; in assay [17] it was 119%; in [18] it was 101%.
In the case of `NS(=O)(=O)c1ccc(Nc2nc(N/N=C/c3ccccn3)nc(Nc3ccccc3)n2)cc1`, the growth was 12.5% in assay [1]; 36.6% in assay [2]; 3.72% (active) in [3]; 9.36% (active) in [4]; -20.3% (active) in assay [5]; -31.4% (active) in assay [6]. Besides, the growth is -30.3% (active) in [7]; -15.8% (active) in [8]; -18.8% (active) in assay [9]; 49% in assay [10]; -18.4% (active) in assay [11]; -20.5% (active) in assay [12]. The growth in assay [13] is -84.9% (active); in assay [14], -17.8% (active); in assay [15] it was 1.45% (active); in [16] it was -30% (active); in assay [17], -74.8% (active); in [18], 4.15% (active).

The values above are taken from PubChem BioAssay (NCI).
